Assay results: publication PMC5540273 (PLoS ONE, 2017)

Legend:
Conditions in all cases: concentration: 1 μM, replicates: in singlicate; n = 1
CTK = test system: T1, CTK
T1 construct: gene MATK

DAPK1 = test system: DAPK1
DAPK2 = test system: DAPK2
DAPK3 = test system: DAPK3
DCAMKL1 = test system: T2, DCAMKL1
T2 construct: gene DCLK1

DCAMKL2 = test system: T3, DCAMKL2
T3 construct: gene DCLK2

DCAMKL3 = test system: T4, DCAMKL3
T4 construct: gene DCLK3

DDR1 = test system: DDR1
DDR2 = test system: DDR2
DLK = test system: T5, DLK
T5 construct: gene MAP3K12

DMPK2 = test system: T6, DMPK2
T6 construct: gene CDC42BPG

DMPK = test system: DMPK
DRAK1 = test system: T7, DRAK1
T7 construct: gene STK17A

DRAK2 = test system: T8, DRAK2
T8 construct: gene STK17B

DYRK1A = test system: DYRK1A
DYRK1B = test system: DYRK1B
DYRK2 = test system: DYRK2
EGFR = test system: EGFR
EIF2AK1 = test system: EIF2AK1
EPHA1 = test system: EPHA1
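Further: KINOMEscan kinase panel screen.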

SMILES	%Inh (CTK)	%Inh (DAPK1)	%Inh (DAPK2)	%Inh (DAPK3)	%Inh (DCAMKL1)	%Inh (DCAMKL2)	%Inh (DCAMKL3)	%Inh (DDR1)	%Inh (DDR2)	%Inh (DLK)	%Inh (DMPK2)	%Inh (DMPK)	%Inh (DRAK1)	%Inh (DRAK2)	%Inh (DYRK1A)	%Inh (DYRK1B)	%Inh (DYRK2)	%Inh (EGFR)	%Inh (EIF2AK1)	%Inh (EPHA1)
CC(=O)c1cccc(NC(=O)NC2CCN(c3ccnc(Nc4ccc(F)cc4)n3)C2)c1 (stereo not drawn) [GSK1379710]	0%	15%	2%	26%	6%	11%	14%	20%	7%	29%	6%	0%	6%	0%	0%	27%	17%	18%	0%	7%
c1ccc(-c2ccnc3[nH]ccc23)cc1 [SB-693578]	0%	0%	0%	19%	16%	0%	0%	23%	26%	37%	0%	0%	8%	0%	34%	0%	19%	17%	6%	25%
CCCCc1nn2ncccc2c1-c1ccnc(NC2CC2)n1 [GW684374]	0%	20%	0%	12%	0%	0%	0%	67%	23%	35%	0%	0%	0%	0%	12%	3%	6%	26%	0%	11%
Cl.Cl.Cl.N#Cc1ccc(CCNc2nccc(-c3cccc(CN4CCNCC4)c3)n2)cc1 [GSK2137462]	2%	28%	19%	75%	14%	0%	0%	0%	0%	0%	41%	10%	0%	0%	0%	0%	24%	11%	2%	19%
CNCc1ccc2nc(NC(=O)c3ccc(C(C)(C)C)cc3)cn2c1	45%	0%	0%	1%	15%	4%	24%	9%	24%	27%	0%	7%	11%	24%	35%	0%	6%	0%	4%	4%
CS(=O)(=O)CCNCc1nc(-c2ccc3ncnc(Nc4ccc5c(cnn5Cc5ccccc5)c4)c3c2)cs1.Cl.Cl [GW569716]	0%	0%	0%	0%	9%	0%	4%	0%	24%	53%	0%	0%	35%	21%	36%	0%	0%		0%	14%
Cc1cnc(N)c(/C=C/c2cncc(C(=O)NCCc3ccc(Cl)cc3Cl)c2)c1.Cl [GSK190937]	0%	10%	7%	11%	4%	0%	23%		79%	25%	3%	0%	18%	0%	8%	15%	4%	0%	0%	0%
Cc1ccccc1-c1cc(-c2c[nH]nc2-c2ccccn2)ccn1 [GW680061]	0%	0%	0%	25%	0%	6%	12%	79%	5%	32%	0%	0%	2%	0%	14%	0%	0%	38%	0%	3%
CN1c2ccc(-c3ccc(C(N)=O)cc3)cc2-c2[nH]ncc2S1(=O)=O	0%	54%	18%	26%	7%	0%	0%	0%	28%	0%	0%	0%	52%	15%	34%	24%	0%	0%	0%	8%
Cc1cccc2c(-c3ccncn3)c(-c3ccc(F)cc3)nn12 [GW515532]	0%	6%	0%	0%	0%	0%	1%	43%	16%	25%	24%	0%	0%	0%	23%	0%	13%	47%	0%	16%
CS(=O)(=O)CCNCc1nc(-c2ccc3ncnc(Nc4ccc(OCc5ccccc5)c(Cl)c4)c3c2)cs1.Cl [GW582764]	0%	0%	0%	0%	13%	0%	6%	99.8%	40%	50%	0%	0%	4%	0%	19%	0%	0%		0%	8%
COC(=O)C(NC(=O)NC1CCN(c2ccnc(Nc3ccc(F)cc3)n2)C1)c1ccccc1 (stereo not drawn) [GSK1379712]	0%	15%	0%	25%	17%	12%	0%	0%	39%	0%	1%	0%	2%	0%	0%	17%	13%	23%	0%	10%
